Measured values taken from ChEMBL document CHEMBL3988442, “University of Dundee, Small-Polar-MMV Screening Library” (2021).
The campaign covered roughly 48,000 compounds. About 13,000 (27%) showed an effect of 50% or more. The list shows a part of the results.

Tested on: Wolbachia pipientis
Experiment: Anti-Wolbachia Cell-Based Screen
Format: functional
Parameters: scale not given: in the data most compounds retested in dose-response had high values
Conditions: 5 µM

Structure (SMILES) | Percent Effect [%]
CN(Cc1cn2c(n1)CN(C(=O)C1CCCO1)CC2)Cc1ccco1 (configuration not stated) | 5.5
CCc1cnc(CCNS(C)(=O)=O)s1 | 96.32
COc1ccc(C(=O)N2CCN(CCO)CC2)c(F)c1 | 102.7
CCCSCC(=O)N1C[C@H]2CC[C@@H]1CN(c1ncccn1)C2 | 28.59
CC(=O)N1Cc2ccccc2CC1C(=O)Nc1ccc(N(C)C)cn1 (configuration not stated) | -0.765
COc1ccc(F)c(CN2CCCC3(CCN(S(C)(=O)=O)C3)C2)c1 (configuration not stated) | -4.467
CN(Cc1ccc2nsnc2c1)C(=O)CCc1cc2n(n1)CCCNC2 | -10.43
Cc1nc(C)n(CC2CCCN(CCC(=O)NC3CCCCC3)C2)n1 (configuration not stated) | 153.2
N#Cc1ccc(N2CCCN(CCCn3cncn3)CC2)cc1 | -1.933
CCNC(=O)C1CCCN(c2ccc(C#N)cc2C(F)(F)F)C1 (configuration not stated) | -8.319
CSc1ccc(C(=O)N2C[C@H]3CC[C@@H]2CN(Cc2ccccc2)C3)cc1 | 17.05
Cn1cc(C2CCCN2Cc2csc(C(C)(C)C)n2)cn1 (configuration not stated) | 3.745
Cc1ccccc1C(C)NC(=O)CN1CCN(Cc2cccs2)CC1 (configuration not stated) | 6.89
Cc1nc(C(C)(C)C)sc1C(=O)NCCn1ccnc1 | 6.238
OCC1CCCCN1Cc1nc(Cc2ccccc2)no1 (configuration not stated) | 15.34
Cc1nn(C)c(N(C)C)c1CNCc1nnc2n1CCCCC2.Cl | 5.74
CCc1cnc(NCC(c2ccncc2)N2CCOCC2)nc1 (configuration not stated) | -11.49
Cc1cc(F)ccc1NS(=O)(=O)c1cc2c(c(C(=O)O)c1)OCCO2 | 118
CC(C)N(CCO)C(=O)C1CCC(=O)N(CCc2cccc(F)c2)C1 (configuration not stated) | 8.608
CSCCCNc1nccc(-c2cc(C(=O)O)ccn2)n1 | -11.9
CCC(C)NC(=O)c1ccc(-c2ccco2)[nH]c1=O (configuration not stated) | 3.717
O=C(c1ccc(Cl)cc1)N1CCC2(CC1)C(=O)Nc1ccccc12 | 0.2295
CCNC(=O)N1C[C@@H]2OCC(=O)N(Cc3cccnc3)[C@@H]2C1 | -2.175
O=C1CC(C2CCCCC2)c2c(n(C3CCCC3)[nH]c2=O)N1 (configuration not stated) | -0.7877
O=S(=O)(NCCn1ccc(-c2ccncc2)n1)C1CC1 | -3.151
CC(C)(C)c1ncc(C(=O)NCCn2ccnc2)s1 | -7.496

Structure (SMILES) | Percent Effect [%]
c1cnnc(N[C@@H]2CC[C@@H]3CN(Cc4ccc5[nH]ccc5c4)C[C@@H]32)c1 | 53.89
CN(Cc1ccncc1)C(=O)NCc1nnc2n1CCCCC2 | 124.1
Cc1nc(-c2ccsc2)ccc1C(=O)O | -6.285
Cc1cc(C)n(CC2CN(CC(=O)Nc3ccncc3)CCO2)n1 (configuration not stated) | 89.28
Cc1cc(C2CCCN2C(=O)c2cc3c(s2)CCC3)on1 (configuration not stated) | 4.731
Cc1cc(C(=O)N2CCCN(Cc3cnn(C(C)C)c3)CC2)no1 | 2.122
CC(=O)Nc1nc(C(=O)N2CCCC2c2noc(C)n2)cs1 (configuration not stated) | 1.192
CC1CCc2nc(O)c(C(=O)NCc3ccncc3)cc2C1 (configuration not stated) | 0.9729
CN(Cc1ccc(Cl)c(F)c1)C(=O)CCc1ccncc1 | 0.9629
CCN(c1cc(C)cc(C)c1)S(=O)(=O)c1cc(C(=O)O)cs1 | 116.9
CCC(C)NC(=O)c1ccc(CNC(=O)COC)cc1 (configuration not stated) | 4.124
O=C(CN1CCc2cncnc2C1)NCCOc1ccccc1 | -0.7298
Cc1cc(F)ccc1C(=O)N1C[C@@H]2COC[C@]2(COCC2CC2)C1 | 3.024
CC(C)N(C)S(=O)(=O)c1ccc2c(c1)CCN(C(=O)c1cccnn1)C2 | 105.4
CN(C)CC(=O)N1CCC2(CCc3cc(-c4cccnc4)ccc32)CC1.O=C(O)C(F)(F)F.O=C(O)C(F)(F)F | 1.059
Cl.Cl.Clc1cccc(C[C@@H]2NCCC[C@@H]2Nc2cccc(Cl)c2)c1 | 33.15
CCc1n[nH]c(C(=O)NCCn2ccnc2C)c1C | 12.68
Cc1nc(CN2CCCC(Cn3cc(CCO)nn3)C2)c[nH]1 (configuration not stated) | 12.54
Cn1nc(C2CCCN(C(=O)CO)C2)cc1O (configuration not stated) | -7.33
O=C(NCC1(O)CCOC1)c1ccccc1Cl (configuration not stated) | -4.323
CN(Cc1ccccc1)c1ncccc1CNC1CCSCC1 | -9.19
O=C(c1cccc(Cl)c1F)N1CCOC2(CNCCOC2)C1 (configuration not stated) | -25.29
CCc1n[nH]c(C2CN(C(=O)c3ccc4c(c3)CCC4)CCO2)n1 (configuration not stated) | 79.95
Cc1cc(C)c2cc(CNCC3CCCO3)c3nn(C)c(=O)n3c2c1 (configuration not stated) | -6.505
Cc1ccc(C2NC(=O)c3cc(C(C)C)sc3N2)cc1 (configuration not stated) | 93.7
c1ccc(-n2cc(CN3CCCC3Cn3cccn3)nn2)cc1 (configuration not stated) | 141.8
